Screens from PubChem.
Compounds with a hit are over-represented: about 19% of the library has one in this group of screens.
TDP1 inh = inhibitors of human tyrosyl-DNA phosphodiesterase TDP1. recombinant TDP1, AlphaScreen DNA substrate cleavage. AID 485290. 0.28% of 350,000 active. Potency, µM (top dose mostly 130 µM), without a hit: at the highest dose activity change, negative = inhibition, most hits filed as inhibitors. Q9NUW8; note: potency is the fitted concentration of half-maximal effect; nearly all actives have a fitted effect of over 40% in size
Target sequence (Q9NUW8 whole entry, looked up): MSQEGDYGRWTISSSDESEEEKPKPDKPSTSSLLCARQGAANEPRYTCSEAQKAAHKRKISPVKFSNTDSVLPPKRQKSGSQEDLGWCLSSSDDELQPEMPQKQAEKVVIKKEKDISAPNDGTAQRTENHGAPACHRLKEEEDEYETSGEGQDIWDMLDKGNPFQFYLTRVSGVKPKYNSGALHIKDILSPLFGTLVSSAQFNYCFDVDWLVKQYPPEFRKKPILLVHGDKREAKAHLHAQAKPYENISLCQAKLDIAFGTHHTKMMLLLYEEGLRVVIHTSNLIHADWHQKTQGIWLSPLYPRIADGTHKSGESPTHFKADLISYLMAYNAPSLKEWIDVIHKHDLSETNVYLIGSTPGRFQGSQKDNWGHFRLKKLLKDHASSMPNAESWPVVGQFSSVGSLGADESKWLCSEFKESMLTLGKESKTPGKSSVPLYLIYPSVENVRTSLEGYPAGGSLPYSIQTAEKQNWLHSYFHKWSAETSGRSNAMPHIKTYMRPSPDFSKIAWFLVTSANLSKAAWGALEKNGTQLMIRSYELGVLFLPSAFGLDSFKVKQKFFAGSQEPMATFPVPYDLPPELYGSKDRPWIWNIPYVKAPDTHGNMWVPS
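Here, a 5' biotin and 3' phosphotyrosine-FITC DNA oligonucleotide reports Tdp1 activity: intact substrate bridges AlphaScreen beads, while cleavage leaves a 3' phosphate and drops signal. All incubations at room temperature.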
DT40 TDP1 no CPT = qHTS for Inhibitors of human tyrosyl-DNA phosphodiesterase 1 (TDP1): qHTS in cells in absence of CPT. DT40 Tdp1-/- hTDP1 cells, no CPT, ATP luminescence, 48 h. Potency, µM (doses to about 46.2 µM), for the others: at the highest dose activity change, negative = growth inhibition, actives largely listed as inhibitors. 15% of 420,000 active. AID 686978, 2013; note: potency is the fitted concentration of half-maximal effect; nearly all actives have a fitted effect of over 55% in size
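Chicken DT40 Tdp1-/- cells complemented with human TDP1, screened without camptothecin (DMSO vehicle only), 400 cells/well. Compounds pin-transferred, cells incubated at 37 °C for at least 48 hr. Growth read as ATP-dependent luminescence (CellTiter-Glo, 30 min at RT).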
Giardia killer = kills Giardia lamblia | Giardia lamblia trophozoite viability | activity change, % at 7.66 µM, hits read low | 0.15% of 340,000 active | AID 540267; in the data active = activity change below about -80%; inconclusive = between about -30% and that limit;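 note: parasites exposed to compound for two days anaerobically before the ATP read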
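Luminescence from cellular ATP indicates surviving trophozoites (100 cells/well) following 48 hrs anaerobic compound treatment at 37 deg C; signal develops 15-30 min at room temperature.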
DT40 TDP1 CPT = DT40-hTDP1 cell growth loss with CPT | chicken DT40 Tdp1-/-;hTDP1 cells + 20 nM CPT, ATP luminescence, 48 h | Potency, µM (highest dose often 46.2 µM), for inactives: at the highest dose activity change, negative = growth inhibition, most hits filed as inhibitors | 12% of 420,000 active | AID 686979; note: potency is the fitted concentration of half-maximal effect; nearly all actives have a fitted effect of over 55% in size
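Cell growth measured by CellTiter-Glo luminescence after a minimum 48 h, 37 C compound exposure with 20 nM CPT in Tdp1-knockout DT40 cells stably expressing hTDP1, seeded 400/well; qHTS titration format.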
ELG1 repair inh = blocks ELG1-dependent DNA repair in HEK293T cells. HEK293T ELG1-luciferase reporter, luminescence, 16 h; DNA damage induced by 5-fluorouridine. Potency, µM (top dose mostly 46.1 µM), without a hit: at the highest dose activity change, negative = inhibition, actives largely listed as inhibitors. 2.3% of 330,000 active. AID 504467; note: potency is the fitted concentration of half-maximal effect; nearly all actives have a fitted effect of over 55% in size
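Cells (2,000 per well) received 5-fluorouridine plus test compound or DMSO and were incubated 16 hr at 37 °C, 5% CO2. Luciferase activity was read by luminescence 30 min after ONE-Glo addition; signal suppression marked inhibition of damage-induced ELG1 function.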
IL-1B inflam inh = inflammasome signaling inhibition, IL-1 beta readout; THP-1 LPS/ATP IL-1B secretion, AlphaLISA, 16 h; stronger effect = lower value; activity change, % at 57.5 µM; 4.7% of 360,000 active; AID 743279; in the data active = activity change below about -50%; inconclusive = mostly about -30% to -49%
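THP-1 cells pretreated 1 hr with compounds (up to 57.5 uM final), then stimulated with LPS (250 ng/mL final) plus ATP (1.25 mM final); secreted IL-1B measured by AlphaLISA after 16 hr, decreased signal indicating inhibition.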
The depositor's hits bear a star; ? = inconclusive; . = no result shown; [ ] = another dose, or the depositor's remark. Unless noted, calls come from the whole dose curve; as a rule, active = well fitted curve in the direction sought with a large enough effect; inconclusive = small, poorly fitted or top-dose-only effect, or another doubt; inactive = no such curve, though single readings can be large; an effect the other way counts as inactive or inconclusive. % is set by controls: 0 for no effect and ±100 for the full control effect.

SMILES | TDP1 inh | DT40 TDP1 no CPT | Giardia killer | DT40 TDP1 CPT | ELG1 repair inh | IL-1B inflam inh
CC1(C)CC(=O)C(C2C3=C(CC(C)(C)CC3=O)Oc3c(Br)cc(Br)cc32)=C(O)C1 (centres undefined) | . | 18µM* | 0 | ? | 5% | 30
COC(=O)c1cc(-c2ccc(C)cc2)n[nH]1 | 0% | -14% | -27 | -26% | ? | -11
Cc1cc(NC(=O)CSc2nc3ccccc3[nH]2)n(-c2ccccc2)n1 | -1% | ? | 12 | ? | ? | 0
CSc1nc(O)c(C(c2ccc(OC(C)C)cc2)c2c(O)nc(SC)[nH]c2=O)c(=O)[nH]1 | . | ? | -12 | -25% | . | -19
CC1=C(C(=O)Nc2ccc(C)cc2C)C(c2ccccc2)n2ncc(C(=O)Nc3ccccc3)c2N1 (centres undefined) | 3% | ? | . | ? | . | .
C=CCNc1nc(N2CCCCC2)c(C#N)c2c1CN(Cc1ccccc1)CC2 | 7% | 23µM* | 2 | 23µM* | 23µM* | -6
CCn1c(=O)c2cc(C(=O)N3CCN(c4cccc(OC)c4)CC3)sc2c2ccccc21 | 10% | 13µM* | . | 18µM* | . | .
O=C(C(=NNc1ccccc1)C(=S)Nc1ccccc1)c1ccccc1 | . | ? | . | 29µM* | . | -19
CCOc1cccc(C2C=C(c3ccc4c(c3)OCO4)NC(c3ccc(F)cc3)N2)c1O (centres undefined) | 3% | 13µM* | 8 | 14µM* | . | .
COc1ccc(Cl)cc1NS(=O)(=O)c1c(C)[nH]c(C)c1C(=O)N1CCCCC1 | 6% | ? | -1 | -25% | 4% | 17
Cn1cc(-c2cc3n(n2)CCC(=O)N3CC(=O)NCc2ccccc2)c2ccccc21 | 5% | ? | . | ? | . | .
Cc1cc(C)c(C)c(S(=O)(=O)N(C)C2CCN(C)CC2)c1C | . | 16µM* | 13 | 23µM* | 5% | -18
CC(C)OC(=O)c1cn(Cc2c(F)cccc2F)c2sc(-c3ccc(NC(=O)C(C)C)cc3)c(CN(C)Cc3ccccc3)c2c1=O | 10% | . | . | . | . | .
Cc1c(C(=O)NN2CCCCC2)nn(-c2ccc(Cl)cc2Cl)c1-c1ccc(I)cc1 | 7% | 30µM* | . | ? | . | .
O=C(Nc1cccc(-c2cccc(Cl)c2)c1)C1CCN(Cc2ccc(CO)o2)CC1 | 6%[56.1 µM] | ? | -11 | ? | -22% | -81*
CCn1cc2c(n1)-c1c(oc(C(=O)Nc3ccc(Br)cc3F)c1C)CC2 | -12% | 21µM* | . | ? | . | .
CCOC(=O)C1CCCN(C(=O)Cn2ncc3c([nH]c4ccccc43)c2=O)C1 (centres undefined) | 1% | ? | 16 | ? | 3% | -84*
CCOC(=O)C1CCN(S(=O)(=O)c2ccc3c(c2)CC(C)N3C(=O)C2CC2)CC1 (centres undefined) | 3% | ? | -25 | -30% | -6% | 32
Clc1ccc(CSc2nnc(-c3ccccn3)n2Cc2cccs2)cc1Cl | . | 18µM* | . | ? | . | 0
O=C(c1ccc2c(c1)OCO2)N1CCN(c2ccc(F)cc2)CC1 | 3% | -23% | -12 | -3% | 19% | -8
COc1ccc(CCN(C)C(=O)c2cc(-c3ccc(C)cc3)nc3ccccc23)cc1OC | . | ? | 8 | ? | . | -12
COc1cc(C#N)c(NC(=O)CN2CCN(CCO)CC2)cc1OC | -5% | -7% | 6 | 4% | 8% | 20
COc1ccc(C(=O)Nc2ccc3c(c2)n(C)c(=O)n3C)cc1OC | 2% | 1% | -5 | -25% | ? | -16
Cc1onc(-c2ccccc2Cl)c1C(=O)Nc1ccc(OCC(=O)N2CCOCC2)cc1 | -3% | -4% | 6 | -14% | 9.2µM* | 3
CC(=O)c1sc(NC(=O)C=C(C)C)nc1C | 1% | -9% | 5 | -6% | ? | 20
SMILES | TDP1 inh | DT40 TDP1 no CPT | Giardia killer | DT40 TDP1 CPT | ELG1 repair inh | IL-1B inflam inh
CCCCCCCCN1C(=O)[C@H](CC(=O)NCc2cccc(C(F)(F)F)c2)C[C@@]2(C(=O)OCC)CCC=C12 | . | 13µM* | . | ? | . | -23
Cc1cc(C)cc(Cn2ncc(Cl)c(Cl)c2=O)c1 | 3% | 12µM* | 5 | 8.2µM* | ? | -120*
O=C(CN(Cc1cccs1)S(=O)(=O)c1ccc(S(=O)(=O)NC2CCCCC2)cc1)Nc1ccccc1 | 5% | 18µM* | -18 | 21µM* | ? | -16
Cc1cc(OCCCN2CCC(C(O)(c3ccccc3)c3ccccc3)CC2)ccc1Br | . | 5.8µM* | . | 5.8µM* | . | -75*
CCSC(=S)Nc1c(C)n(C)n(-c2ccccc2)c1=O | 8% | -24% | -11 | -28% | -7% | -20
Cc1ccc(S(=O)(=O)N2CCN(C(=O)c3cc4c(s3)CCCC4)CC2)cc1 | 1% | 16µM* | 16 | ? | 6% | 4
CC(=O)CCC(=O)N1CCCC(N2CCN(c3cccc(Cl)c3)CC2)C1 (centres undefined) | . | 0% | 3 | 7% | 7% | 0
C=CC[n+]1c(-c2ccc(Cl)cc2Cl)csc1Nc1c(C)n(C)n(-c2ccccc2)c1=O | 3% | 3.7µM* | 7 | 5.2µM* | ? | -80*
CS(=O)(=O)N1CCc2cc(C(=O)Nc3ccc(S(N)(=O)=O)cc3)ccc21 | 0% | -18% | . | -14% | . | .
C[C@@H]1CN([C@@H](C)CO)S(=O)(=O)c2ccc(/C=C/c3ccccc3)cc2O[C@@H]1CN(C)Cc1ccc(C(=O)O)cc1 | . | 21µM* | . | 16µM* | . | 15
CCN(CC)c1ccc2c(c1)oc(=O)c1c(Cl)cc(=O)oc12 | . | 5.2µM* | ? | 2.6µM* | ? | -126*
CCN(CC)CCSc1nc2ccccc2n1Cc1ccccc1 | 9% | 16µM* | -2 | ? | -25% | -18
C[C@@]12CCC=C[C@H]1[C@H](c1ccc(C(F)(F)F)cc1)N(Cc1ccccc1)C2=O | -1% | 16µM* | 5 | ? | ? | 41
CC(=O)Nc1nc2ccccc2n1CCOc1ccccc1 | 7% | ? | 22 | ? | ? | 24
